We go through 40 molecules from PubChem BioAssay (EPA / NIEHS).

As usually defined, the AC50 is the concentration giving half of the maximal activity seen.

Calls of active or inactive are those of the source. Rule for the calls: active = hit-call score of the fitted dose curve at least 0.9, where 1 is the maximum; inactive = score below 0.9.

Read-out in this assay: Interleukin 6 (IL6), IL6 (gene 3569)
As to the kind of experiment: LTEA_HepaRG_IL6: Life Technologies and Expression Analysis (LTEA) Assay for Interleukin 6 (IL6) using HepaRG (AID 2283509). The settings on record: mRNA level, 48 h; actives raise or lower the signal. As to the method: LTEA_HepaRG is a cell based, multiplexed-readout assay that uses HepaRG, a human liver cell line, with measurements taken at 48 hours after chemical dosing on a 96-well plate.LTEA_HepaRG_IL6 is one of 102 assay component(s) measured in the LTEA HepaRG cell culture assay. It is a marker of Inflammation.Data from the assay component LTEA_HepaRG_IL6 was analyzed into 1 endpoint. This assay endpoint, LTEA_HepaRG_IL6, was analyzed with bidirectional fitting relative to DMSO as the negative control and baseline of activity. Using a type of inducible reporter, measures of mRNA induction for gain or loss-of-signal activity can be used to understand regulation of transcription factor activity. To generalize the intended target to other relatable targets, this assay endpoint is annotated to the cytokine intended target family, where the subfamily is interleukins.
A total of 1060 chemcials from the ToxCast library were tested in eight-point concentration-response experiments. Cell culture and cytotoxicity assays were conducted at Thermo Fisher Scientific's Custom Services facility (Madison, WI). A single lot of human HepaRG cells (Thermo Fisher Scientific, Frederick, MD) was used for the cell culture experiments. 96-well format collagen type I coated plates of human HepaRG cells were prepared using established methods. Briefly, cryopreserved HepaRG cells were thawed, plated at a density of approximately 100,000 cells/well in HepaRG Thaw, Plate, and General Purpose media (HPRG770, Thermo Fisher Scientific), and incubated for 48 hours. 0.5% DMSO was selected as vehicle control to balance the requisite need of DMSO in HepaRG cultures to maintain differentiation (for example, baseline metabolism, proportions of hepatocytes vs. cholangiocytes), while enabling further hepatic receptor pathway activation (for example, PXR and CAR) in response to chemical exposure. 48 hours after plating, the culture medium was replaced with HepaRG Serum-Free Incudtion Media. Cells were exposed to each test chemical in duplicate and maintained in CO2 incubators for another 48 hours. Chemical plates were thawed to room temperature and 200x concentrations of treatment groups were prepared. 8-point conentration-reponse curves were made with the highest exposure at 100 uM, followed by half-log dilutions, all in 0.5% DMSO. Each test plate contained variouse controls, induction positive controls (1mM phenobarbital), cytotoxicity positive controls ([…] aflatoxin B1), vehicle controls (0.5% DMSO), and total lysis controls (0.5% DMSO). Cell morphology images were taken using an Essen IncuCyte FLR automated microscope, with six 96-well plates imaged in about 24 minutes. Images were captured and exported and JPEG files. Spent culture media was transfered to black-well plates for the LDH assay, and remaining media was sorted at -80 C for later use. Cells were treated with RLT buffer and frozen until shipped for gene expression analysis. Total RNA was isolated from the cell suspension in 75 uL of Buffer RLT (Qiagen, Germantown, MD 20874) by Quintiles/Expression Analysis (Durham, NC) using a custom isolation procedure. Total RNA from each plate well was transferred to a preamplification plate. Fluidigm's 96.96 Dynamic ArrayTM (Fluidigm, Amsterdam, the Netherlands) technology was used for gene expression analyses by quantitative reverse transcription polymerase chain reaction (qRT-PCR, performed by Quintiles/Expression Analysis, Durham, NC)89. Standard TaqManTM Assays (Applied Biosystems/ThermoFisher Scientific, Foster City, CA) were used to assess the expression of 93 genes selected based on their selectivity and sensitivity to important hepatic receptors known to be modulated by environmental chemicals; importance in human hepatocyte functionality; and hepatotoxicity. […]
With `CC/C(=C\C(=N/O)C(N)=O)C(C)[N+](=O)[O-]` (stereo not given), the outcome was inactive.
As for `CCOc1cccc(-n2cc(C(=O)N3CCN(c4cc(C(=O)O)c5ccccc5c4)CC3)nc2-c2ccc(C)cc2)c1`, the half-maximal activity concentration (AC50) is 74.2 µM (active).
Turning to `COCCOc1cc2cc(C(=O)NC3CCN(C(C)C)CC3)n(CC(=O)Nc3ccc(Cl)cn3)c2cn1`, the result was inactive.
On the same count and under the same terms, under `On1ccccc1=S` stands “inactive”; under `COc1ccc(/C=C/S(=O)(=O)NC(=O)c2ccc(C)cc2Cl)cc1`, “inactive”; under `CC(C)=CCCC(C)CCO` (stereo not given), “inactive”.
On the same count and under the same terms, the result for `Oc1ccc2c(c1)-c1ccccc1C2` reads “inactive”; that for `Nc1cccc(N)c1`, “inactive”; that for `CCC(C)(C)C(=O)O[C@H]1C[C@@H](C)C=C2C=C[C@H](C)[C@H](CC[C@@H]3C[C@@H](O)CC(=O)O3)[C@H]21`, “inactive”.
On to `O=C(O)CCN(C1(C(=O)NO)CCCC1)S(=O)(=O)c1ccc(Oc2ccc(F)cc2)cc1`, for which the outcome was inactive.
`C1=CCCC=CCCC=CCC1`: the molecule was called inactive.
As for `CN(C)c1ccc(N=NS(=O)(=O)O)cc1`, the result was inactive.
Regarding `Clc1nc(Cl)c(Cl)c(Cl)c1Cl`, the outcome was inactive.
The same measure, in the same setting: the result for `C[C@](N)(Cc1ccc(O)c(O)c1)C(=O)O` reads “inactive”; that for `C1N2CN3CN1CN(C2)C3`, “inactive”; that for `Cc1ccc(C)c(O)c1`, “inactive”.
Same read-out and setting: under `COC(=O)c1c(Cl)c(Cl)c(C(=O)OC)c(Cl)c1Cl` stands “inactive”; under `CC[C@H]1OC(=O)[C@H](C)[C@@H](O[C@H]2C[C@@](C)(OC)[C@@H](O)[C@H](C)O2)[C@H](C)[C@@H](O[C@@H]2O[C@H](C)C[C@H](N(C)C)[C@H]2O)[C@](C)(O)C[C@@H](C)C(=O)[C@H](C)[C@@H](O)[C@]1(C)O`, “inactive”.
Same read-out and setting: under `C=CCCCCCCCCC(=O)O` stands “inactive”.
`Cc1ccc(N)cc1O`: the call was inactive.
The same measure, in the same setting: under `COCCOCCOCCOC` stands “inactive”; under `Cn1cnc([N+](=O)[O-])c1Sc1ncnc2nc[nH]c12`, “inactive”; under `O=C(O)c1cc(N=Nc2ccc(S(=O)(=O)Nc3ccccn3)cc2)ccc1O`, “inactive”.
Same read-out and setting: the result for `COc1ccc2sc(C(=O)Nc3nnn[nH]3)c(OC(C)C)c2c1` reads “inactive”; that for `C=CC(=C)CCC=C(C)C`, “inactive”; that for `CC1(C)C(=O)N(Br)C(=O)N1Br`, “inactive”.
Turning to `CCn1nc(Cc2ccccc2)cc1C1CCN(C[C@H]2C[C@H](N(C)[C@@H](C(=O)O)C(C)C)C[C@@H]2c2cccc(F)c2)CC1`, the molecule was called inactive.
For `CCOCCOCCOCCO`, the molecule was classed as inactive.
As to `O=C1OC(=O)C2C3C=CC(C3)C12` (stereo not given), the call was inactive.
On to `Nc1ccc(Nc2ccccc2)cc1`, for which the call was inactive.
Same read-out and setting: under `CC(O)CN(CCN(CC(C)O)CC(C)O)CC(C)O` (stereo not given) stands “inactive”.
On the same count and under the same terms, under `O=C(O)c1cccc(N(Cc2cccnc2)c2ccc(OC(F)F)c(OC(F)F)c2)c1` stands “inactive”; under `CC(C)=CCC/C(C)=C/CO`, “inactive”.
The same measure, in the same setting: under `Cc1ccc(S(=O)(=O)O)cc1C` stands “inactive”.
For the molecule `O=c1n(CC2CO2)c(=O)n(CC2CO2)c(=O)n1CC1CO1` (stereo not given), the half-maximal activity concentration (AC50) was 50 µM (active).
On the same count and under the same terms, under `CCN(C(=O)c1cc(C)cc(OC[C@H](C)Nc2ccncc2)c1)C(C)C` stands 33.8 µM (active).
`Nc1nc2ncc(CNc3ccc(C(=O)N[C@@H](CCC(=O)O)C(=O)O)cc3)nc2c(=O)[nH]1`: the call was inactive.
`COc1cccc(-c2ccc(/C=C\CN3CCCCCC3)cc2Cl)c1`: the concentration at half-maximal activity (AC50) was 74.8 µM (active).
In the case of `CC(C)CC(C)(O)C#CC(C)(O)CC(C)C` (stereo not given), the result was inactive.
The same measure, in the same setting: under `CCOC(=O)c1ccc(C2CCC(NC[C@H](O)COc3ccc(O)c(NS(C)(=O)=O)c3)CC2)cc1` (stereo not given in full) stands “inactive”.
